Experimental data taken from PubChem BioAssay (NCATS).
Records with an inconclusive call do not appear. Entries that show only a call come without a potency. Values without a mark were called inactive. The source made the active and inactive calls. Unless noted, calls follow the shape of the full dose curve.

Columns and labels:
[1] = qHTS for Inhibitors of the Functional Ribonucleoprotein Complex (vRNP) of Lassa (LASV) Arenavirus: Viability assay - alamar blue signal for LASV Primary Screen (AID 1347083; calls by dose curve; tested in HEK293 reporter line; also: nearly all actives have a fitted effect of over 80% in size; as to activity change, negative = reduced viability: series mostly up to about 57 µM)
[2] = qHTS for Inhibitors of the Functional Ribonucleoprotein Complex (vRNP) of Lymphocytic Choriomeningitis Arenaviruses (LCMV): Viability assay - alamar blue signal for LCMV Primary Screen (AID 1347085; calls by dose curve; tested in HEK293 reporter line; also: nearly all actives have a fitted effect of over 80% in size; as to activity change, negative = lower viability: series mostly up to about 57 µM)
[3] = molecular target: Nucleoprotein (Lymphocytic choriomeningitis virus (strain Armstrong)) (UniProt P09992); test: qHTS for Inhibitors of the Functional Ribonucleoprotein Complex (vRNP) of Lymphocytic Choriomeningitis Arenaviruses (LCMV): LCMV Primary Screen - GLuc reporter signal (AID 1347086); also: nearly all actives have a fitted effect of over 70% in size; as to activity change, negative = inhibition: series mostly up to about 57 µM
Potency is read from the fitted curve at half-maximal effect.

Sequence of Nucleoprotein (Lymphocytic choriomeningitis virus (strain Armstrong)) (P09992 whole entry, looked up): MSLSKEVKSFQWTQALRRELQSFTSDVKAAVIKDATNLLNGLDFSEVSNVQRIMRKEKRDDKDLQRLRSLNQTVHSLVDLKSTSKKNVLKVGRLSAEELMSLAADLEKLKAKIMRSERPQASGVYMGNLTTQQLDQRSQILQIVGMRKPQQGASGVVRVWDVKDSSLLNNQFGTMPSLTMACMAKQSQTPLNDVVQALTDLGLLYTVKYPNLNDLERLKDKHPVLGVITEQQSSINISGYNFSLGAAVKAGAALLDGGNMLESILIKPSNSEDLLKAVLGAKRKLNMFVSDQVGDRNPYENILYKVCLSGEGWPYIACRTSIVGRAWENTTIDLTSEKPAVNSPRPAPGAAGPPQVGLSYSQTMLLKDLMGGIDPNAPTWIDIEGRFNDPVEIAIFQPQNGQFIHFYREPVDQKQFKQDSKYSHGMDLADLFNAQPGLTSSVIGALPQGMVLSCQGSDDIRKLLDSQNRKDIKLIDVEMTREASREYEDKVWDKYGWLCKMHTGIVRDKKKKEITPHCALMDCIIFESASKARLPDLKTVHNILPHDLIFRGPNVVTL

Row | Structure (SMILES) | Potency [1] | Potency [2] | Potency [3] | activity change, negative = reduced viability [1] | activity change, negative = lower viability [2] | activity change, negative = inhibition [3]
1 | CN/C(=C\[N+](=O)[O-])NCCSCc1csc(CN(C)C)n1 | inactive | inactive | inactive |  |  | 
2 | CC1(C)OC(=O)NC1=O | inactive | inactive | inactive |  |  | 
3 | Nc1c(I)cc(I)c(C(=O)N(CCC(=O)O)c2ccccc2)c1I | inactive | inactive | inactive |  |  | 
4 | CN1C(CSCC(F)(F)F)Nc2cc(Cl)c(S(N)(=O)=O)cc2S1(=O)=O (stereo not given) | inactive | inactive | inactive |  |  | 
5 | CCCCCCCCCCCCCCCCO | inactive | inactive | inactive |  |  | 
6 | C#CCN[C@@H]1CCc2ccccc21 | inactive | inactive | inactive |  |  | 
7 | Nc1ccn([C@@H]2CS[C@H](CO)O2)c(=O)n1 | inactive | inactive | inactive |  |  | 
8 | CCOc1ncc(F)c(=O)[nH]1 | inactive | inactive | inactive |  |  | 
9 | O=C(O)[C@@H](O)[C@H](O)[C@H](O)[C@@H](O)C(=O)O | inactive | inactive | inactive |  |  | 
10 | CN1Cc2cc(C(=O)N3CCC(C4CCNCC4)CC3)ccc2NC(CC(=O)O)C1=O (stereo not given) | inactive | inactive | inactive |  |  | 
11 | CCN(CC)CCNC(=O)COc1ccc(OC)cc1 | inactive | inactive | inactive |  |  | 
12 | Nc1nc(N)nc(-c2cc(Cl)ccc2Cl)n1 | inactive | inactive | inactive |  |  | 
13 | CCCc1c2oc(C(=O)O)cc(=O)c2cc2c(=O)cc(C(=O)O)n(CC)c12 | inactive | inactive | inactive |  |  | 
14 | CN[C@@H](C)Cc1ccccc1 | inactive | inactive | inactive |  |  | 
15 | O=C(CCN1CCC(c2ccccc2)C1)c1ccc2c(c1)OCCO2 (stereo not given) | inactive | inactive | inactive |  |  | 
16 | O=c1[nH]cnc2nc[nH]c12 | inactive | inactive | inactive |  |  | 
17 | CN1N=C(C(N)=O)CCC1=O | inactive | inactive | inactive |  |  | 
18 | O=C(NCN1CCOCC1)c1cnccn1 | inactive | inactive | inactive |  |  | 
19 | C[C@]12C=CC(=O)C=C1CC[C@@H]1[C@@H]2[C@@H](O)C[C@@]2(C)[C@H]1CC[C@]2(O)C(=O)CO | inactive | inactive | inactive |  |  | 
20 | CC(=O)Nc1ccc(/C=N/NC(N)=S)cc1 | inactive | inactive | inactive |  |  | 
21 | O=C(NCCO[N+](=O)[O-])c1cccnc1 | inactive | inactive | inactive |  |  | 
22 | O=C(O)Cn1cnnn1 | inactive | inactive | inactive |  |  | 
23 | COC(=O)c1ccc(NC(C)=O)cc1OC | inactive | inactive | inactive |  |  | 

Row | Structure (SMILES) | Potency [1] | Potency [2] | Potency [3] | activity change, negative = reduced viability [1] | activity change, negative = lower viability [2] | activity change, negative = inhibition [3]
24 | CC[C@H](C)C(=O)O[C@H]1C[C@H](O)C=C2C=C[C@H](C)[C@H](CC[C@@H](O)C[C@@H](O)CC(=O)O)[C@H]21 | inactive | inactive | inactive |  |  | 
25 | CCCCCCCCCCCCCCCCCCO | inactive | inactive | inactive |  |  | 
26 | O=C(O)c1ccc[n+]([O-])c1 | inactive | inactive | inactive |  |  | 
27 | Cc1cc2c(cc1CC(=O)c1sccc1S(=O)(=O)Nc1onc(C)c1Cl)OCO2 | inactive | inactive | inactive |  |  | 
28 | O=C(Cn1ccnc1[N+](=O)[O-])NCc1ccccc1 | inactive | inactive | inactive |  |  | 
29 | CC(C)c1ccc2oc3nc(N)c(C(=O)O)cc3c(=O)c2c1 | inactive | inactive | inactive |  |  | 
30 | O=C(O)c1ccccc1S | inactive | inactive | inactive |  |  | 
31 | Nc1cc(=O)[nH]c(N)n1 | inactive | inactive | inactive |  |  | 
32 | O=C1CC2(CCCC2)CC(=O)N1 | inactive | inactive | inactive |  |  | 
33 | CCCC(=O)OCOC(=O)C1=C(C)NC(C)=C(C(=O)OC)C1c1cccc(Cl)c1Cl (stereo not given) | inactive | inactive | inactive |  |  | 
34 | CC(=O)Nc1ncc([N+](=O)[O-])s1 | inactive | inactive | inactive |  |  | 
35 | O=C(O)CCCCCCCC(=O)O | inactive | inactive | inactive |  |  | 
36 | C/C(=C(\CCO)SS/C(CCO)=C(\C)N(C=O)Cc1cnc(C)nc1N)N(C=O)Cc1cnc(C)nc1N | inactive | inactive | inactive |  |  | 
37 | CN1[C@@H]2CC(OC(=O)[C@H](CO)c3ccccc3)C[C@H]1[C@@H]1O[C@@H]12 (stereo not given in full) | inactive | inactive | inactive |  |  | 
38 | COc1cc(OC)nc(O[C@H](C(=O)O)C(OC)(c2ccccc2)c2ccccc2)n1 | inactive | inactive | inactive |  |  | 
39 | COC(=O)c1ccccc1C(=O)c1ccc(OCCN2CCCCC2)cc1 | inactive | inactive | inactive |  |  | 
40 | CCCCCCCCCCCCCCCCN | inactive | inactive | inactive |  |  | 
41 | OC1(c2ccc(Cl)cc2)CCNCC1 | inactive | inactive | inactive |  |  | 
42 | O=C(O)Cn1c(=O)n(Cc2ccc(Br)cc2F)c(=O)c2ccc(Cl)cc21 | inactive | inactive | inactive |  |  | 
43 | CN=C(N)NC(=O)Nc1c(C)cccc1C | inactive | inactive | inactive |  |  | 
44 | COc1ccc(C2CNC(=O)C2)cc1OC1CCCC1 (stereo not given) | inactive | inactive | inactive |  |  | 
45 | O=C(O)CCCC[C@@H]1SC[C@@H]2NC(=O)N[C@@H]21 | inactive | inactive | inactive |  |  | 
46 | O=C1C(O)=C(O)C(=O)C(O)=C1O | inactive | inactive | inactive |  |  | 

Row | Structure (SMILES) | Potency [1] | Potency [2] | Potency [3] | activity change, negative = reduced viability [1] | activity change, negative = lower viability [2] | activity change, negative = inhibition [3]
47 | O=C(O)c1ccccc1C(=O)Nc1ccc(S(=O)(=O)Nc2nccs2)cc1 | inactive | inactive | inactive |  |  | 
48 | CCc1cc(C(N)=S)ccn1 | inactive | inactive | inactive |  |  | 
49 | COC(=O)/C=C\C(=O)OC | inactive | inactive | inactive |  |  | 
50 | CN(C)CCN(Cc1ccsc1)c1ccccn1 | inactive | inactive | inactive |  |  | 
51 | CCc1cc(S(=O)(=O)O)c2cc(C(C)C)cccc1-2 | inactive | inactive | inactive |  |  | 
52 | Cc1cnc(NS(=O)(=O)c2ccc(N)cc2)nc1 | inactive | inactive | inactive |  |  | 
53 | Cc1cc(O)cc(C)c1Cl | inactive | inactive | inactive |  |  | 
54 | O=C(O)/C=C(\CC(=O)O)C(=O)O | inactive | inactive | inactive |  |  | 
55 | NCCNCCNCCN | inactive | inactive | inactive |  |  | 
56 | Cc1c(F)c(N2CCNC(C)C2)cc2c1c(=O)c(C(=O)O)cn2C1CC1 (stereo not given) | inactive | inactive | inactive |  |  | 
57 | COC(=O)CCCCC(CCSS/C(CCO)=C(\C)N(C=O)Cc1cnc(C)nc1N)SC(C)=O (stereo not given) | inactive | inactive | inactive |  |  | 
58 | CN1C(C(=O)Nc2ccccn2)=C(O)c2sccc2S1(=O)=O | inactive | inactive | inactive |  |  | 
59 | N#Cc1ccc(C(c2ccc(C#N)cc2)n2cncn2)cc1 | inactive | inactive | inactive |  |  | 
60 | NC(CO)(CO)CO | inactive | inactive | inactive |  |  | 
61 | CCn1nc(C(=O)O)c(=O)c2cc3c(cc21)OCO3 | inactive | inactive | inactive |  |  | 
62 | CCOc1ccccc1OCC1CNCCO1 (stereo not given) | inactive | inactive | inactive |  |  | 
63 | Cc1coc2ccccc2c1=O | inactive | inactive | inactive |  |  | 
64 | Cc1cc2c(cc1S(N)(=O)=O)S(=O)(=O)CCC2 | inactive | inactive | inactive |  |  | 
65 | Cc1c(NC(=O)c2cccnc2)c(=O)n(-c2ccccc2)n1C | inactive | inactive | inactive |  |  | 
66 | N=C(N)N | inactive | inactive | inactive |  |  | 
67 | NC(N)=NCCN1CCCCCCC1 |  |  |  | 1.98% [at 0.757 µM] | 5.22% [at 0.757 µM] | -0.256% [at 0.757 µM]
68 | CCOCCn1c(C2CCN(CCc3ccc(C(C)(C)C(=O)O)cc3)CC2)nc2ccccc21 | inactive | inactive | inactive |  |  | 
69 | NC(=O)c1ccc([N+](=O)[O-])cc1Cl | inactive | inactive | inactive |  |  | 

Row | Structure (SMILES) | Potency [1] | Potency [2] | Potency [3] | activity change, negative = reduced viability [1] | activity change, negative = lower viability [2] | activity change, negative = inhibition [3]
70 | NC(Cc1ccc(Cl)cc1)C(=O)O (stereo not given) | inactive | inactive | inactive |  |  | 
71 | CCCCCCCCCCOc1cc2c(=O)c(C(=O)OCC)c[nH]c2cc1OCC |  |  |  | 1.68% [at 5.82 µM] | 5.24% [at 5.82 µM] | 13.4% [at 5.82 µM]
72 | O=C(Oc1ccccc1C(=O)O)c1ccccc1O | inactive | inactive | inactive |  |  | 
73 | CCOC(=O)C1=C[C@@H](OC(CC)CC)[C@H](NC(C)=O)[C@@H](N)C1 | inactive | inactive | inactive |  |  | 
74 | CC(=O)Nc1ccc(OCC(O)CNC(C)C)cc1 (stereo not given) | inactive | inactive | inactive |  |  | 
75 | CCOc1ccc(NC(=O)CC(C)O)cc1 (stereo not given) | inactive | inactive | inactive |  |  | 
76 | C[C@@H]1O[C@@H](OC[C@H]2O[C@@H](Oc3c(-c4ccc(O)c(O)c4)oc4cc(O)cc(O)c4c3=O)[C@H](O)[C@@H](O)[C@@H]2O)[C@H](O)[C@H](O)[C@H]1O | inactive | inactive | inactive |  |  | 
77 | CCOC(=O)Oc1ccc(CCNC(=O)[C@H](CCSC)NC(C)=O)cc1OC(=O)OCC | inactive | inactive | inactive |  |  | 
78 | COC(=O)c1ccc(O)cc1 | inactive | inactive | inactive |  |  | 
79 | NC/C=C/C(=O)O | inactive | inactive | inactive |  |  | 
80 | CCN1CCC[C@H]1CNC(=O)c1c(O)c(Cl)cc(Cl)c1OC | inactive | inactive | inactive |  |  | 
81 | CC(C)(C)NCC(O)COc1cccc2c1C[C@H](O)[C@H](O)C2 (stereo not given in full) | inactive | inactive | inactive |  |  | 
82 | CC(C)OP(=O)(CP(=O)(OC(C)C)OC(C)C)OC(C)C | inactive | inactive | inactive |  |  | 
83 | O=C(O)CCC(=O)O | inactive | inactive | inactive |  |  | 
84 | Cc1cc(=O)c2c(O)c3c(O)cc(=O)c4c3c3c(cc(O)c1c23)C(C)(C)C=4O | inactive | inactive | inactive |  |  | 
85 | CCCCCCCCCCC[C@@H](C[C@@H]1OC(=O)[C@H]1CCCCCC)OC(=O)[C@H](CC(C)C)NC=O | inactive | inactive | inactive |  |  | 
86 | CCN(CC)CCNC(=O)c1cc(S(C)(=O)=O)ccc1OC | inactive | inactive | inactive |  |  | 
87 | COc1cccc2c1C(=O)c1c(O)c3c(c(O)c1C2=O)C[C@@](O)(C(C)=O)C[C@H]3O[C@H]1C[C@H](N)[C@H](O)[C@H](C)O1 | 153 nM (active) | 153 nM (active) | 273 nM (active) |  |  | 
88 | CC(=O)Oc1cccc(O)c1 | inactive | inactive | inactive |  |  | 
89 | C[C@]12CCC(=O)C=C1CC[C@@H]1[C@@H]2[C@@H](O)C[C@@]2(C)[C@H]1CC[C@]2(O)C(=O)COC(=O)CCC(=O)O | inactive | inactive | inactive |  |  | 
90 | Nc1ncnc2nc[nH]c12 | inactive | inactive | inactive |  |  | 
